Test systems include SR leukemia; RPMI-8226 leukemia; OVCAR-8 ovarian; OVCAR-5 ovarian; OVCAR-4 ovarian; SK-OV-3 ovarian; HS 578T breast; NCI/ADR-RES ovarian; T-47D breast; BT-549 breast; MDA-MB-435 melanoma; SW-620 colon; MCF7 breast; HCT-116 colon; HCC-2998 colon; KM12 colon; IGROV1 ovarian; OVCAR-3 ovarian.
Common to all, as to experiment: NCI-60 one-dose screen, 48 h (100 = growth as untreated, 0 = no growth, -100 = all killed)
Conditions in all cases: 10 µM unless noted

Molecules are shown by their SMILES. This is part of a sample that, as a whole, favours compounds with a hit. Of some 83,000 tested, about 20% had one in any assay.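 Assay: single dose, 48 h. Readout: percent growth (0 = no net growth; negative = cell death). Active: <10.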 Values without a mark were called inactive. Active and inactive are the calls of the source.

The results in this text go back to PubChem BioAssay (NCI).

Regarding `CCN1CCN(CC(=O)Nc2nc3ccc(NCc4ccc(Br)cc4)cc3s2)CC1`, the growth in the assay with SR leukemia is 0.987% (active); with RPMI-8226 leukemia, 41.8%; with OVCAR-8 ovarian, 81.8%; in the assay with OVCAR-5 ovarian, 76%; in the assay with OVCAR-4 ovarian, 72.9%; in the assay with SK-OV-3 ovarian it was 90%. For the same compound, the growth was 81.3% in the assay with HS 578T breast; 79.3% in the assay on NCI/ADR-RES ovarian; 48.1% with T-47D breast; 85.7% with BT-549 breast; -6.35% (active) with MDA-MB-435 melanoma; 5.94% (active) with SW-620 colon. For the same compound, the growth in the assay with MCF7 breast was 10.3%; with HCT-116 colon, 17.8%; with HCC-2998 colon, 62.6%; in the assay with KM12 colon it was 52.8%.
As for `Fc1ccc2c(c1)c(-c1nc(-c3c[nH]c4ncccc34)cs1)cn2CCCN1CCOCC1`, the growth with SR leukemia is 12.1%; with RPMI-8226 leukemia, 36.6%; with OVCAR-8 ovarian, 59.7%; in the assay with OVCAR-5 ovarian, 82.3%; in the assay on OVCAR-4 ovarian, 56.2%; in the assay on IGROV1 ovarian, 38.6%. For the same compound, the growth in the assay with OVCAR-3 ovarian was 59.8%; with HS 578T breast, 38.3%; in the assay on NCI/ADR-RES ovarian, 59.2%; in the assay with T-47D breast it was 38.1%; in the assay on BT-549 breast, 69.5%; in the assay on MDA-MB-435 melanoma, -17.1% (active). For the same compound, the growth was 24.9% in the assay on SW-620 colon; 22% with MCF7 breast; 40.4% in the assay on HCT-116 colon; 74.3% in the assay with HCC-2998 colon; 22.5% with KM12 colon.
Consider `O=C1Nc2ccc(F)cc2/C1=N/c1nnc(Sc2ccccc2)s1`, for which the growth in the assay on SR leukemia was 61%; with RPMI-8226 leukemia it was 55.7%; in the assay with OVCAR-8 ovarian it was 89.7%; with OVCAR-5 ovarian, 113%; with OVCAR-4 ovarian it was 95%; in the assay on IGROV1 ovarian it was 80.2%. Moreover, the growth was 97.3% in the assay with OVCAR-3 ovarian; 94.4% in the assay on HS 578T breast; 85.3% in the assay on NCI/ADR-RES ovarian; 61.5% in the assay with T-47D breast; 105% with BT-549 breast; 99.7% in the assay with MDA-MB-435 melanoma. The growth in the assay on SW-620 colon is 91.9%; in the assay with MCF7 breast, 22.2%; in the assay on HCT-116 colon, 99.3%; in the assay with HCC-2998 colon, 104%; in the assay on KM12 colon it was 88%.
For the compound `COc1cccc(C(=O)OCC(O)C(=O)NC23CC4CC(CC(C4)C2)C3)c1` (stereo not drawn), the growth in the assay with SR leukemia was 88.9%; in the assay with RPMI-8226 leukemia it was 101%; in the assay on OVCAR-8 ovarian, 95.3%; with OVCAR-5 ovarian, 100%; in the assay on OVCAR-4 ovarian, 99.4%; in the assay with IGROV1 ovarian, 104%. Further, the growth is 111% in the assay with OVCAR-3 ovarian; 98.8% in the assay on HS 578T breast; 95.2% in the assay on NCI/ADR-RES ovarian; 98.3% in the assay with T-47D breast; 102% in the assay with BT-549 breast; 97.6% with MDA-MB-435 melanoma. Besides, the growth was 99.6% with SW-620 colon; 89.1% in the assay with MCF7 breast; 96.7% with HCT-116 colon; 105% in the assay on HCC-2998 colon; 108% with KM12 colon.
With `COc1ccccc1NC(=O)c1ccc(/C=C/C(=O)c2nccn2C)cc1`, the growth is -18.2% (active) in the assay with SR leukemia; -35% (active) in the assay with RPMI-8226 leukemia; 4.61% (active) with OVCAR-8 ovarian; -80.9% (active) with OVCAR-5 ovarian; -34.8% (active) in the assay with OVCAR-4 ovarian; 15.8% with SK-OV-3 ovarian. The growth is -90.9% (active) in the assay on OVCAR-3 ovarian; 35.5% with HS 578T breast; 5.75% (active) with NCI/ADR-RES ovarian; -15.8% (active) in the assay with T-47D breast; -77.7% (active) in the assay on SW-620 colon; -45.6% (active) with MCF7 breast. In addition, the growth in the assay on HCT-116 colon is -84.9% (active); with HCC-2998 colon, -85.9% (active); in the assay on KM12 colon it was -73.9% (active).
On to `C=C(C)[C@@H]1CC[C@]2(CO)CC[C@]3(C)[C@H](CC[C@@H]4[C@@]5(C)CCC(NCCc6ccc(O)cc6)C(C)(C)[C@@H]5CC[C@]43C)[C@@H]12` (stereo partly drawn), for which the growth is -46.8% (active) in the assay with SR leukemia; -53.5% (active) in the assay on RPMI-8226 leukemia; -79.4% (active) with OVCAR-8 ovarian; -72.4% (active) in the assay on OVCAR-5 ovarian; -89.3% (active) in the assay with OVCAR-4 ovarian; 75.8% with SK-OV-3 ovarian. In addition, the growth in the assay on OVCAR-3 ovarian is -95% (active); in the assay on HS 578T breast, -54.5% (active); with NCI/ADR-RES ovarian, -71% (active); with T-47D breast it was -66.3% (active); with MDA-MB-435 melanoma it was -92.4% (active); in the assay on SW-620 colon it was -80% (active). The growth was -77.9% (active) in the assay with MCF7 breast, -89.9% (active) in the assay on HCT-116 colon, -90.1% (active) in the assay on HCC-2998 colon and -84% (active) in the assay with KM12 colon.
In the case of `Cc1cc(N2CCCCC2)nc(N2CCN(CC(=O)Nc3ccc4c(ccn4Cc4ccccc4)c3)CC2)n1`, the growth in the assay on SR leukemia was 64%; in the assay on RPMI-8226 leukemia, 53.4%; with OVCAR-8 ovarian it was 36.6%; with OVCAR-5 ovarian, 88.7%; in the assay with OVCAR-4 ovarian, 54.2%; with IGROV1 ovarian, 64.5%. Also, the growth was 68.7% in the assay on OVCAR-3 ovarian; 66.7% in the assay on HS 578T breast; 47.9% in the assay with NCI/ADR-RES ovarian; 32.8% in the assay on T-47D breast; 82.7% with BT-549 breast; 77.8% with MDA-MB-435 melanoma. Moreover, the growth is 73.6% in the assay on SW-620 colon; 44.4% in the assay with MCF7 breast; 43.6% in the assay with HCT-116 colon; 93.3% in the assay with HCC-2998 colon; 49.1% with KM12 colon.
Consider `COc1ccc(/C=C/C(=O)c2cc3c(N)c(C(=O)Nc4ccccc4C)sc3nc2C)cc1`, for which the growth in the assay with SR leukemia was 15.2%; in the assay on RPMI-8226 leukemia, -7.33% (active); in the assay on OVCAR-8 ovarian it was 6.22% (active); in the assay with OVCAR-5 ovarian, 36.6%; in the assay on OVCAR-4 ovarian, 54%; with IGROV1 ovarian, 30.6%. Besides, the growth in the assay with OVCAR-3 ovarian was 1.23% (active); with HS 578T breast, 10.4%; with NCI/ADR-RES ovarian, 7.7% (active); in the assay on T-47D breast, 39.9%; in the assay with BT-549 breast it was 29.7%; with MDA-MB-435 melanoma, -39.6% (active). Besides, the growth in the assay on SW-620 colon is 14.9%; in the assay with MCF7 breast it was 9.36% (active); in the assay with HCT-116 colon, 14.7%; in the assay with HCC-2998 colon it was 15.4%; with KM12 colon it was 10.6%.
For the compound `CCN(CC)CCCNCc1cc(-c2ccccc2)nc2cc(Cl)ccc12`, the growth in the assay with SR leukemia is 13.6%; with RPMI-8226 leukemia it was 3.47% (active); in the assay with OVCAR-8 ovarian, 28.8%; in the assay with OVCAR-5 ovarian, 87.5%; in the assay with OVCAR-4 ovarian, 67.8%; in the assay with IGROV1 ovarian it was 28.9%. Moreover, the growth in the assay on HS 578T breast was 24.2%; in the assay with NCI/ADR-RES ovarian, 23.2%; in the assay with T-47D breast, -82.5% (active); in the assay with BT-549 breast it was 40.1%; in the assay on MDA-MB-435 melanoma, -39.7% (active); in the assay with SW-620 colon, -0.394% (active). Moreover, the growth in the assay on MCF7 breast is 23%; in the assay on HCT-116 colon, -16.5% (active); in the assay on HCC-2998 colon, -29.1% (active); with KM12 colon, 14.5%.
